Molecules are shown by their SMILES. This is part of a sample that, as a whole, favours compounds with a hit. Of some 83,000 tested, about 20% had one in any assay.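 Treatment: one concentration, 48 hours, 96-well format. Scoring: percent growth, with anything below 10 considered active.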 The source made the active and inactive calls.

This experiment has as its system HL-60(TB) leukemia. Kind of experiment: NCI-60 one-dose screen, 48 h (100 = growth as untreated, 0 = no growth, -100 = all killed). The conditions noted are these: 10 µM unless noted.
With `CC(=O)Oc1ccccc1C(=O)Oc1ccc(C(=O)/C=C/c2ccncc2)cc1`, the growth is 3.04% (active). The same measure for `COc1ccc2c(c1)c(-c1cc3nc(-c4cn(C)c5ncc(Br)cc45)cc(N)n3n1)cn2C`: -59.7% (active); for `CCOc1ccc2[nH]c(=O)c(C(c3nnnn3CC3CCCO3)N3CCN(Cc4ccccc4)CC3)cc2c1` (stereo not given): 149% (inactive). The same measure for `Cn1cc(-c2cc(N)n3nc(-c4c[nH]c5ccc(F)cc45)cc3n2)c2cccnc21`: -54% (active); for `O=C(NO)c1ccc(-c2nc3ccc4[nH]ncc4c3c3c2CCCC3)cc1`: -18.7% (active); for `C#CCN(C)CCCOc1ccc(N(C)C(=O)c2cc(C(C)C)c(O)cc2O)cc1Cl`: -40.7% (active). For `OCCn1cc(-c2nc3ccc4[nH]ncc4c3c3c2CCCC3)cn1` the value was 45.2% (inactive); for `O=S(=O)(Nc1ncccn1)c1ccc(-n2c(-c3ccc(Br)cc3)nc(-c3ccccc3)c2-c2ccccc2)cc1`, 41.2% (inactive); for `Cc1cc2nc3c4ccccc4n(CCCN(C)C)c3nc2cc1C`, -40.5% (active).

Take `Nc1cc(-c2cccc(C(=O)NCc3ccc4c(c3)OCO4)c2)ccn1`: the growth is 98.1% (inactive). For the molecule `COc1ccsc1/C=N/NC(=O)c1[nH]c2ccc(Br)cc2c1-c1ccccc1`, the growth was -33.3% (active). The same measure for `CCCn1c(=O)c2[nH]c(-c3ccc(OCc4nc5ccccc5[nH]4)cc3)nc2n(CCC)c1=O`: 85.3% (inactive); for `COc1ccc(/C=C/c2nc3ccccc3nc2Nc2cccc(C)c2)cc1`: 92.8% (inactive). In the case of `COc1ccc(C2NC(=S)NC(C)=C2C(=O)OC(C)C)cc1OC` (stereo not given), the growth is 100% (inactive). For `COc1c(F)ccc(C(=O)Nc2ccc3nc(NC(=O)C4CCCN(S(=O)(=O)c5ccc(Br)c(F)c5)C4)sc3c2)c1F` (stereo not given), the growth was 88.8% (inactive). The same measure for `O=C(c1ccc(O)cc1)C1[C@H](c2ccc(Cl)cc2)[C@@H](c2ccccc2)NC12C(=O)Nc1ccccc12` (stereo not given in full): -33.3% (active); for `Cc1noc2c(Cc3ccc([N+](=O)[O-])cc3)nn(CC(=O)N/N=C/c3ccc(Br)cc3)c(=O)c12`: 95.4% (inactive); for `COC(=O)C[C@](O)(CCCC(C)(C)O)C(=O)O[C@H]1C(OC)=C[C@@]23CCCN2CCc2cc4c(cc2[C@@H]13)OCO4`: -30.3% (active). For `CN1C(=O)N(C)C2SC(N/N=C/c3ccccc3F)=NC21` (stereo not given) the value was 1.5% (active); for `Cc1nc(Nc2nc(C)c3ccc(OCCN4CCOCC4)cc3n2)[nH]c(=O)c1C`, 2.88% (active). For `FC(F)(F)c1cc2c(Cl)ncnc2n1CCN1CCOCC1`, the growth was 7.02% (active).

Consider `COc1ccc2nc(Cl)c(-c3cc(-c4ccccc4)nc(N)n3)cc2c1`, for which the growth is -37.5% (active). As for `CC(=O)Nc1ccc(S(=O)(=O)Nc2ccc(-c3ccc4c(c3)NC(=O)/C4=C\c3ccc[nH]3)cc2)cc1`, the growth was 84.2% (inactive).

For `O=C1CCCc2cc(OCC(=O)N3CCCCC3)ccc2N1`, the growth was 91.9% (inactive). For `COc1ccc(/C(CSc2nnc(-c3c[nH]c4ccccc34)n2-c2ccccc2)=N/O)cc1` the value was 3.87% (active); for `COc1cc(C2CC(c3ccc(S(=O)(=O)NCCNc4nc(Nc5ccc(F)cc5)nc(N(C)C)n4)cc3)=Nc3c(N)nc(N)nc3N2)cc(OC)c1OC` (stereo not given), 80.3% (inactive). For `Cn1cc(-c2cc3nc(-c4cn(C)c5ncccc45)cc(N)n3n2)c2cc(Cl)ccc21` the value was -66.6% (active); for `CCN(CC)CCOc1ccc(Nc2ncc3cc(-c4ccc(O)c(C#N)c4)c(=O)n(C)c3n2)cc1`, 87.6% (inactive); for `[2H]C([2H])([2H])Oc1ccc2ncc(C#Cc3cncc(C(=O)Nc4ccc(CN5CCN(C)CC5)c(C(F)(F)F)c4)c3)n2n1`, -60.4% (active).

Regarding `N#Cc1ccc(C(=O)NNC(=O)CSc2nc3sc4c(c3c(=O)n2-c2ccc(Cl)cc2)CCCC4)cc1`, the growth was 67.2% (inactive). For `CCCCN1C(=O)/C(=C\C(=O)c2cc3ccccc3oc2=O)c2ccccc21` the value was 74.8% (inactive); for `CCCCSc1nc(Nc2ccc(/C(C)=N/NC(N)=S)cc2)c(C#N)c(-c2ccc(F)cc2)n1`, 90.7% (inactive). For `CC(C)c1sc(NC(=O)c2cc(NC(=O)c3cc(NC(=O)c4nccn4C)cn3C)cn2C)nc1C(=O)NCCCN(C)C` the value was 47.1% (inactive); for `CC(=O)Nc1ccc(-c2nc3cc(-c4ccc(O)cc4)ccc3n2C)cc1`, 26% (inactive).

In the case of `CC(C)c1ccc2c(N)c(C(=O)Nc3cccc(C(F)(F)F)c3)sc2n1`, the growth is 66.2% (inactive).
